# Experimental data as given in PubChem BioAssay (NCI).
# This is part of a sample that, as a whole, favours compounds with a hit. Of some 83,000 tested, about 20% had one in any assay.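 For each line, cells grew in 96-well plates with the test compound present at a single concentration for 48 hours.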 Values without a mark were called inactive. The source made the active and inactive calls. Rule for the calls: active = growth percent below 10; inactive = the rest.
# Columns and labels:
# Experiment in all cases: NCI-60 one-dose screen, 48 h (100 = growth as untreated, 0 = no growth, -100 = all killed)
# Settings in all cases: 10 µM unless noted
# DU-145 prostate = system: DU-145 prostate
# MALME-3M melanoma = system: MALME-3M melanoma
# MDA-MB-231 breast = system: MDA-MB-231 breast
# RXF 393 renal = system: RXF 393 renal
# SF-268 CNS = system: SF-268 CNS
# SF-295 CNS = system: SF-295 CNS
# SF-539 CNS = system: SF-539 CNS
# UACC-257 melanoma = system: UACC-257 melanoma
# M14 melanoma = system: M14 melanoma
# HCT-15 colon = system: HCT-15 colon
# HT29 colon = system: HT29 colon
# SNB-75 CNS = system: SNB-75 CNS
# SNB-19 CNS = system: SNB-19 CNS
# U251 CNS = system: U251 CNS
# SK-MEL-5 melanoma = system: SK-MEL-5 melanoma
# UACC-62 melanoma = system: UACC-62 melanoma
# LOX IMVI melanoma = system: LOX IMVI melanoma
# SK-MEL-28 melanoma = system: SK-MEL-28 melanoma
# PC-3 prostate = system: PC-3 prostate
SMILES,growth (DU-145 prostate),growth (MALME-3M melanoma),growth (MDA-MB-231 breast),growth (RXF 393 renal),growth (SF-268 CNS),growth (SF-295 CNS),growth (SF-539 CNS),growth (UACC-257 melanoma),growth (M14 melanoma),growth (HCT-15 colon),growth (HT29 colon),growth (SNB-75 CNS),growth (SNB-19 CNS),growth (U251 CNS),growth (SK-MEL-5 melanoma),growth (UACC-62 melanoma),growth (LOX IMVI melanoma),growth (SK-MEL-28 melanoma),growth (PC-3 prostate)
CN1C(N2CCN(S(=O)(=O)c3ccccc3)CC2)=NS(=O)(=O)c2ccccc21,139%,103%,104%,-6.07% (active),101%,39.9%,111%,61.5%,99.8%,113%,104%,53.4%,104%,99.7%,104%,94.4%,96%,103%,
NC(=O)CSSCC(N)=O,104%,93.3%,109%,117%,97.9%,97.1%,102%,95.8%,,102%,105%,95.2%,101%,93.4%,98.4%,95.8%,100%,109%,92.1%
CCOC(=O)C1=C(CCl)NC(=O)NC1c1ccc2c(c1)OCO2 (configuration not stated),36.6%,18.5%,39.4%,39.1%,66.9%,71.1%,16.5%,67.2%,,3.53% (active),6.92% (active),77.6%,64.4%,18.5%,9.17% (active),31.4%,21%,,53.9%
Cc1nn(-c2ccccc2)c(Cl)c1/C=C/C(=O)c1ccc(F)cc1,104%,93.2%,97.9%,80.8%,96.8%,91.2%,89.9%,88.9%,80.6%,73.9%,91.1%,97.9%,87%,,91.7%,65.2%,76.5%,105%,78.7%
CCN1C(=O)N(CC)C2Nn3c(s/c(=C\c4ccc(OC)cc4)c3=O)=NC21 (configuration not stated),67.3%,54.1%,61.4%,56.2%,63.1%,44.1%,42.9%,45%,,32.2%,83.1%,8.85% (active),53.1%,39.3%,47.6%,34.1%,53.6%,62.8%,44.1%
CC(=O)Oc1ccc(/C=N/NC(N)=S)nc1,81.5%,97.8%,87.1%,34.7%,66.5%,104%,20.4%,81.4%,,92%,94.6%,8.77% (active),102%,51.7%,14.6%,59.3%,47.7%,65.7%,81%
CCCCC/C=C/C(C)=C/C1CC(C)C/C=C/CCC(O)C(OC(N)=O)CCC(C)CC(O)C(C)C(=O)O1 (configuration not stated),79.5%,101%,,110%,104%,59.2%,106%,88.1%,72.9%,89.8%,96.9%,98.9%,183%,82.1%,61.4%,82%,73.9%,85.7%,73.7%
O=C1CC(=O)OC(c2ccc([N+](=O)[O-])cc2)O1,13.9%,-36.6% (active),-3.22% (active),-91% (active),4.85% (active),70.3%,-69.9% (active),-23.6% (active),,-48.8% (active),-39.5% (active),9.16% (active),55.2%,4.05% (active),18.4%,-72.2% (active),-84.5% (active),-17.3% (active),37%
Cn1c(-c2c(N)n(CCCN3CCOCC3)c3nc(C#N)c(C#N)nc23)nc2ccccc21,75.3%,48.4%,43.4%,51.2%,76.2%,110%,19.3%,67.8%,74.2%,67.1%,68%,38.4%,76.1%,,92.9%,77.2%,67.7%,59.1%,35.5%
COc1ccc(-c2cnc3c(-c4cccc5cnccc45)cnn3c2)cc1,69.9%,45%,37.8%,48.7%,92.7%,62.5%,2.09% (active),88.7%,,64.5%,41.3%,42%,47.2%,56.3%,56.5%,59.3%,80%,,50.6%
Cc1cc2cc3ccc(N(C)C)cc3nc2cc1N,-50.3% (active),-5.97% (active),-18.4% (active),-38% (active),0.225% (active),2.71% (active),-4.96% (active),-1.21% (active),-13.4% (active),19.4%,-37.3% (active),-11.5% (active),-4.5% (active),,-0.276% (active),-27.5% (active),-53.7% (active),,12.7%
O=C1Nc2ccc(F)cc2/C1=C\c1c(-c2ccccc2)nc2ccccn12,86.5%,67.5%,73.4%,50.8%,79.5%,57%,73.3%,90.7%,48.7%,51.9%,52.1%,61.6%,75.4%,,61.5%,60.7%,64.1%,85.1%,67.5%
O=C(Nc1ncc(Cc2cc(Cl)ccc2Cl)s1)c1cccs1,81.1%,50%,79.8%,56%,74.9%,50.4%,73.9%,78.6%,42.9%,23.5%,24.3%,72.5%,72.9%,,42.9%,36.7%,43.3%,63.7%,53.4%
COc1ccc(/C=C/c2nc(Nc3ccc(S(=O)(=O)Nc4cc(C)on4)cc3)c3ccccc3n2)cc1,77.3%,112%,62.1%,113%,76.4%,54.6%,88.7%,77.5%,39.9%,48.8%,69.3%,74.7%,83.2%,74.5%,43.5%,17.5%,31.5%,91.7%,
Cc1nc2sccn2c1-c1nc2sccn2c1/C=C1/C(=O)Nc2ccccc21,48%,50%,44.6%,32.7%,60.9%,-8.95% (active),16.4%,51.8%,34.2%,29.4%,0.756% (active),15.2%,31.5%,,20.5%,33.6%,36.3%,45.3%,28.7%
C=C1C(=O)O[C@H]2[C@H]1CC/C(CNC(=O)c1cccc3ccccc13)=C\CC[C@@]1(C)O[C@@H]21,33.8%,36.2%,34.1%,27.5%,63.1%,85.9%,59.7%,66.2%,,10.2%,8.85% (active),82.6%,66.4%,59%,60.1%,31.4%,24.3%,41.2%,53.7%
Cc1ccc(-c2csc(NC(=O)CSc3nc(-c4ccccc4)cc(=O)[nH]3)n2)cc1,103%,94.4%,93.2%,110%,90.2%,87.5%,97.7%,99.9%,105%,94.5%,102%,96.1%,87.5%,,87.4%,70%,96.5%,97.5%,
Cc1ccc(NS(=O)(=O)c2ccc(-c3cnc(C4CC4)o3)cc2)cc1C(F)(F)F,87.1%,65.8%,78.8%,69.4%,77.5%,43.6%,65.5%,73.7%,48.6%,35.2%,28.5%,46.6%,61%,68.5%,49%,47.3%,55.9%,64.1%,
OC(c1cccc(C(F)(F)F)c1)c1cnccc1NC1CCCCC1 (configuration not stated),85%,83.2%,66.1%,78.8%,89.6%,81%,91.7%,87%,,81.3%,37.9%,72.1%,89.3%,76%,69.6%,74%,82.4%,98.4%,69.4%
CCc1ccc(-c2cn3ccnc3c(-c3ccc4ncn(Cc5ccccc5)c4c3)n2)cc1,80.9%,115%,56.8%,69.3%,69.5%,48.8%,78.8%,103%,,25.3%,31.2%,70.7%,79.1%,53.9%,52.1%,75.1%,49.8%,,49.6%
Cc1nn(-c2ccccc2)c(Cl)c1/C=N\N=c1/sc2ccccc2n1C,108%,112%,93.2%,109%,101%,109%,97.5%,97.1%,,103%,93.3%,107%,98.6%,103%,104%,87.1%,117%,103%,89.5%
COc1cc2c3c(c4c5ccccc5[nH]c4c2c(OC)c1OC)C(=O)N(CCN1CCOCC1)C3=O,66%,78.5%,72.4%,48.8%,47.7%,36.5%,63.7%,70.4%,76%,50%,34.2%,86.4%,51.9%,51.8%,54.7%,43.3%,45%,99.2%,
N#CC(C(=O)/C(=N/NC(=O)c1ccccc1O)C(C#N)c1ccccc1)c1ccccc1 (configuration not stated),39.4%,87.8%,63.7%,55.9%,44.1%,101%,33.3%,46.2%,46.4%,43.1%,101%,18%,33.2%,,81.7%,21.7%,44.7%,83.7%,55.2%
COc1cc(CC(=O)n2ncc3ccc(N)cc32)cc(OC)c1OC,105%,85.7%,79.2%,108%,93.5%,91.3%,88.4%,105%,,88.2%,109%,87.3%,101%,98.4%,92.9%,92.9%,90.1%,99.9%,88.2%
C[C@H]1[C@H](C)CC[C@]2(C(=O)Nc3ccc4ncccc4c3)CC[C@]3(C)C(=CC[C@@H]4[C@@]5(C)CCCNC(C)(C)[C@@H]5CC[C@]43C)[C@H]12,-74.1% (active),-78.5% (active),-71.9% (active),-84.8% (active),-40.4% (active),-50.8% (active),-72.9% (active),-86.9% (active),-92% (active),-83.7% (active),-88.5% (active),78.2%,-59.6% (active),,-18.8% (active),-74.5% (active),-89.7% (active),-67.3% (active),-4.73% (active)
Cc1ncc(C(=O)Nc2ccc(CN3CCN(C)CC3)c(C(F)(F)F)c2)cc1C#Cc1cnc(N)cc1C#N,-96.1% (active),-94.3% (active),-81.4% (active),-93.3% (active),22.9%,70%,-98.4% (active),-89.3% (active),,-65.2% (active),-86.2% (active),37%,74.4%,,-100% (active),-83.7% (active),-99.9% (active),-94.6% (active),-55.6% (active)
